Data on 74 compounds can be found in ChEMBL document CHEMBL1857833, “Screening and optimization of specific chemical series against human African Trypanosomiasis (HAT)”.

As a reminder, the % inhibition is the change of the read-out against control, counted positive when it falls.

Several values for one entry are separate records, joined by “and”; a condition that tells them apart may be missing. Equal entries are not always repeated. Screen size: about 4,400 compounds; about 390 (8.9%) showed an effect of 50% or more. For the sample, strong results were picked, then their nearest neighbours and some compounds at random.

The experiment relates to Trypanosoma brucei. Put plainly: DNDI: Inhibition of Human African Trypanosomiasis, SBRI 427, in vitro at 2 ug.mL-1. In kind it is functional.
As for `O/N=C(\NCc1cccnc1)c1cccnc1Oc1ccc(F)cc1Cl`, the “% inhibition” value worked out at 14%.
With `CN(/C(=N\O)c1ccnc(Oc2cc(Cl)ccc2Cl)c1)C1CCCCC1`, the “% inhibition” value is recorded as 16%.
`CSc1ccc(Oc2nc(C)ccc2/C(=N/O)n2nc(C)cc2C)cc1C`: the “% inhibition” value was 16%.
For `CCOc1cccc(-c2nc(CNc3ccccc3C)co2)c1` the value was 20%; for `COc1cccc(-c2nc(CN(C)CCC#N)co2)c1`, 4%; for `Cc1ccccc1-c1nc(CN(C)Cc2ccccc2)co1`, -2%.
For `CC(C)COc1ncccc1/C(=N/O)Nc1ccccc1` the value was 5%; for `O/N=C(\NCc1cc(F)ccc1F)c1cccnc1Oc1ccc(F)cc1`, -3%.
On to `Cc1cc(C)cc(CN/C(=N\O)c2cccnc2Oc2c(F)cccc2F)c1`, for which the “% inhibition” value is reported as 100%.
On to `Cc1ccc(/C(=N/O)N(C)Cc2ccco2)c(Oc2cccc3c2CCCC3)n1`, for which the “% inhibition” value was found to be -8%.
On to `COc1cccc(CN/C(=N\O)c2cccnc2Oc2c(F)cccc2F)c1`, for which the “% inhibition” value is on record as 17%.
Regarding `N/C(=N\O)c1ccnc(Oc2cccc3c2CCCC3)c1`, the “% inhibition” value was 7%.
For `CC1(C)[C@H]2CC[C@@H](CNCc3coc(-c4cccc(F)c4)n3)[C@@H]1C2` the value was 42%; for `CCc1ccc(Oc2ncccc2/C(=N/O)NC(C)COC)cc1` (centres undefined), 87%; for `Cc1ccc(/C(=N/O)NCc2cc(F)ccc2F)c(Oc2cc(Cl)ccc2Cl)n1`, -39%.
For `CCOc1ccc(Oc2nc(C)ccc2/C(=N/O)NCc2ccco2)cc1` the value was 6%; for `Cc1ccc(-c2nc(CNCC(C)(C)CN(C)C)co2)cc1`, 10%; for `C#CC(CC)(CC)NCc1coc(-c2ccc(OC)cc2)n1`, -8%.
The same measure for `O/N=C(/c1ccc(Oc2ccc(Cl)cc2)nc1)N1CCC2CCCCC2C1` (centres undefined): 99%; for `O/N=C(\NCC1CCCCC1)c1ccc(Oc2cc(Cl)ccc2Cl)nc1`: 76%.
On to `Cc1ccccc1-c1nc(CN2CCC(N3CCCCC3)CC2)co1`, for which the “% inhibition” value was found to be 14%.
The same measure for `COc1ccc(Oc2ncccc2/C(=N/O)NCc2cccc(OC)c2)cc1`: -6%; for `O/N=C(/c1cccnc1Oc1ccccc1Cl)N1CCN(C2CCCC2)CC1`: -2%.
The same measure for `COc1ccc(Oc2ncccc2/C(=N/O)NCC2CCCCC2)cc1`: 93%.
For `CSc1ccc(Oc2nc(C)ccc2/C(=N/O)N2C(C)C=CC2C)cc1` (centres undefined) the value was -5%; for `COc1cc(-c2nc(CN3CCN(Cc4ccc5c(c4)OCO5)CC3)co2)cc(OC)c1OC`, -1%; for `COc1cccc(Oc2ccc(/C(=N/O)Nc3ccc(C(C)C)cc3)cn2)c1`, -4%.
`COc1cc(-c2nc(CN3CCC4CCCCC4C3)co2)cc(OC)c1OC` (centres undefined): the “% inhibition” value was found to be -10%.
For the compound `COc1ccc(CN/C(=N\O)c2cccnc2Oc2ccc(C)c3c2CCC3)cc1`, the “% inhibition” value was 9%.
The same measure for `Cc1ccc(Oc2nc(C)ccc2/C(=N/O)NCc2ccco2)cc1`: 37%; for `COc1ccc(Oc2ncccc2/C(=N/O)NCc2cc(F)cc(F)c2)cc1`: 39%; for `CSc1ccc(Oc2nc(C)ccc2/C(=N/O)NCc2ccc(C)o2)cc1C`: 12%.
For `COc1ccccc1CN/C(=N\O)c1ccc(C)nc1Oc1ccc(F)c(Cl)c1` the value was 11%; for `O/N=C(\NCCN1CCCC1)c1cccnc1Oc1ccccc1F`, 30%; for `CCOc1cccc(-c2nc(Cn3ccnc3CC)co2)c1`, -10%.
The same measure for `CCOc1ccccc1-c1nc(CN(C)CC2OCCO2)co1`: -5%.
As to `Cc1ccc(/C(=N/O)NCC2CCCCC2)c(Oc2ccc3ccccc3c2)n1`, the “% inhibition” value is listed as 18%.
For `CCN(Cc1coc(-c2ccc(C(F)(F)F)cc2)n1)c1ccccc1` the value was 4%.
The same measure for `CCC(C)(C)N/C(=N\O)c1ccc(Oc2cccc(C)c2)nc1`: 67%.
The same measure for `COc1ccc(Oc2cc(/C(N)=N/O)ccn2)cc1`: 19%.
Turning to `CCC(NCc1coc(-c2cccs2)n1)c1ccccc1` (centres undefined), the “% inhibition” value is -5%.
Turning to `CC(C)CN/C(=N\O)c1ccc(Oc2ccc3ccccc3c2)nc1`, the “% inhibition” value is given as 2%.
For `Brc1ccc(-c2nc(CNC3CCN(Cc4ccccc4)CC3)co2)cc1` the value was 58%.
For `COC(=O)C1CCN(/C(=N\O)c2cccnc2Oc2ccccc2OC(C)C)CC1` the value was -2%.
For `CCC(NCc1coc(-c2ccc(Br)cc2)n1)c1ccccc1` (centres undefined) the value was -22% and -13%.
As for `CCOc1ccc(-c2nc(CNCc3ccc(OC)cc3OC)co2)cc1`, the “% inhibition” value was found to be -17%.
As for `CCC(NCc1coc(-c2ccc(Cl)cc2Cl)n1)c1ccccc1` (centres undefined), the “% inhibition” value was 5% and 14%.
The same measure for `COc1cccc(-c2nc(CNC34C[C@H]5C[C@@H](C3)C[C@@H](C4)C5)co2)c1`: 85%.
As to `O/N=C(\NC1CCc2ccccc21)c1ccnc(Oc2cccc3cnccc23)c1` (centres undefined), the “% inhibition” value turned out to be 18%.
The same measure for `Cc1cn(Cc2coc(-c3cccc4ccccc34)n2)cn1`: 1%; for `COc1ccc(CN/C(=N\O)c2cccnc2Oc2ccccc2SC)cc1`: 16%.
For `Cc1ccc(/C(=N/O)N(C)C2CCN(C)CC2)c(Oc2cccnc2)n1` the value was 9%; for `Cc1ccc(Oc2cc(/C(=N/O)NCc3cccnc3)ccn2)c(C)c1`, -3%.
For `CC1CCCN1/C(=N\O)c1ccnc(Oc2ccc(Cl)cc2)c1` (centres undefined) the value was -11%; for `CC(NCc1coc(-c2cccc3ccccc23)n1)C1CCCCC1` (centres undefined), 87% and 90%.
As for `CCOc1cccc(-c2nc(CN(C)Cc3cc(OC)c(OC)c(OC)c3)co2)c1`, the “% inhibition” value is on record as 18%.
For `CCOc1cccc(-c2nc(CN(C)C3CCN(Cc4ccccc4)C3)co2)c1` (centres undefined) the value was -2%.
For `CC(C)(C)c1ccc(CNCc2coc(-c3ccc(O)cc3)n2)cc1` the value was 36%; for `Cc1ccc(/C(=N/O)NCc2c(F)cccc2F)c(OCc2ccc(C(C)C)cc2)n1`, 16%.
The same measure for `O/N=C(\NCc1ccccn1)c1ccnc(Oc2cccc(F)c2)c1`: -2%.
For the compound `FC(F)(F)c1cccc(N2CCN(Cc3coc(-c4cccc5ccccc45)n3)CC2)c1`, the “% inhibition” value is listed as 6%.
The same measure for `COCC(C)N/C(=N\O)c1ccc(Oc2ccc(Cl)cc2)nc1` (centres undefined): 31%; for `C=CCN(Cc1coc(-c2ccc(C)cc2)n1)C1CCCC1`: 16%.
The same measure for `CC1CC(N/C(=N\O)c2cccnc2Oc2cc(Cl)ccc2Cl)CC(C)(C)C1` (centres undefined): 99%; for `Cc1cc(Oc2ccc(/C(=N/O)NC3CC3)cn2)cc(C(C)C)c1`: 62%.
The same measure for `COc1cc(CN(C)Cc2coc(-c3ccc(Cl)cc3Cl)n2)cc(OC)c1OC`: 0%; for `O/N=C(/c1ccnc(Oc2cccc3ccccc23)c1)N1CCSC1`: 22%.
Consider `CC(C)N/C(=N\O)c1cccnc1Oc1ccc(-n2cncn2)cc1`, for which the “% inhibition” value came to 42%.
Turning to `CCOc1ccc(-c2nc(CNCc3ccc(C(F)(F)F)cc3)co2)cc1`, the “% inhibition” value is reported as -13%.
The same measure for `Cc1cc(C)cc(Oc2ccc(/C(N)=N/O)cn2)c1`: 11%; for `C(=C\c1ccccc1)/CN1CCN(Cc2coc(-c3cccc4ccccc34)n2)CC1`: 19%.
For `CSc1ccc(Oc2nc(C)ccc2/C(=N/O)N(C)Cc2ccco2)cc1C` the value was 12%; for `CCC(CC)N/C(=N\O)c1cccnc1Oc1c(F)cccc1F`, 99%; for `CCOc1ccccc1CN/C(=N\O)c1cccnc1OCc1cccc(F)c1`, 72%.
